A selection: hits, their analogues and other compounds. The true share with any hit is near 6.1%.
Bst PK mod – alters activity of Bacillus stearothermophilus pyruvate kinase | AID 361 | Potency, µM | purified pyruvate kinase, luminescence ATP production; ribose 5-phosphate activator present at AC10 | hit rate 1.2% among 51,000; in the data active = potency below about 11 µM; inconclusive = mostly about 12 µM to 25 µM;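 the screen sought inhibitors and activators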;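 note: scaled between full activation by ribose 5 phosphate and full inhibition by luteolin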
ERK AVP block – blocks ERK signaling stimulated by vasopressin; Potency, µM (highest dose often 57.5 µM), for the others: at the top dose activity, negative = inhibition, hits mostly inhibitors; HEK293-V1b, vasopressin-stimulated pERK AlphaScreen; hit rate 0.99% among 72,000; AID 995; note: nearly all actives have a fitted effect of over 55% in size
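HEK293 cells stably expressing V1b receptor, preincubated 30 min at 37 °C with compound, then stimulated 5 min with 25 nM vasopressin. Phospho-ERK by AlphaScreen SureFire after 5 h RT; normalized to DMSO and vasopressin; AC50 by Hill fit.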
Hsp90 Hop PPI – changes Hsp90-Hop TPR2A binding signal, up or down. AlphaScreen TPR2A-His6 binding biotin-Hsp90 C-terminal peptide. AID 595. Potency, µM (highest dose often 57 µM), for the others: top-dose activity change, negative = inhibition. hit rate 0.44% among 71,000; active = well fitted curve in either direction with a large enough effect; inconclusive = small, poorly fitted or top-dose-only effect, or another doubt
FLuc inh – inhibitors of firefly luciferase. Potency, µM (highest dose often 57.1 µM), inactives show at the top dose activity change, negative = inhibition, most hits filed as inhibitors. hit rate 2.2% among 72,000. purified firefly luciferase, luminescence, 8 min. P08659. AID 411; note: nearly all actives have a fitted effect of over 40% in size
Target sequence (P08659 whole entry, looked up): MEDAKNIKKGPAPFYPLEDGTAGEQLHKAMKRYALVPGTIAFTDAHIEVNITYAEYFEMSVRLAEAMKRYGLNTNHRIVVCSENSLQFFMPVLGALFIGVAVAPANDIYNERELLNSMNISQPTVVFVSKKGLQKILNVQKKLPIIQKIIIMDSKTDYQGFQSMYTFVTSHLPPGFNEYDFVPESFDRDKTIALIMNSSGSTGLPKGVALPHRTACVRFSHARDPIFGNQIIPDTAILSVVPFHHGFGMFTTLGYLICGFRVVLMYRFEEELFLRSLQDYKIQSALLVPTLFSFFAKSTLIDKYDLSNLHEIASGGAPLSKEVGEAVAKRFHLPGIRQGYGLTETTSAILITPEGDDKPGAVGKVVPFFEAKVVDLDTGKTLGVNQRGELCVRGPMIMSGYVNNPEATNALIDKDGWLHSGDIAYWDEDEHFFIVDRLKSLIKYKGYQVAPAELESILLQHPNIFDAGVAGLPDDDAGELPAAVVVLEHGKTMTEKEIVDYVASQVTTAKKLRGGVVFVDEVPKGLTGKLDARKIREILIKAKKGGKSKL
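qHTS concentration-response profiling: light output of P. pyralis luciferase with luciferin and 10 uM ATP, imidazole buffer pH 7.2. Read by luminescence after 8-min room-temperature incubation.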
Tau filament bind – binds recombinant human tau filaments; AID 596; hit rate 2% among 71,000; Potency, µM (series often up to 57.1 µM), inactives show at the top dose activity change, negative = inhibition; recombinant tau filaments, thioflavin S fluorescence, 15 h; filaments grown with octadecylsulfate alongside compound;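 note: actives lower thioflavin S fluorescence by blocking filaments or displacing dye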
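Thioflavine S fluorescence (ex 450, em 510 nm) reports filaments formed from 1 uM human tau plus 30 uM ODS over 15 h at 37 C (10 mM HEPES pH 7.4, 100 mM NaCl, 5 mM DTT); compounds displacing dye or blocking filaments lower signal.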
15-hLO inh – 15-hLO (ALOX15) enzyme inhibition; P16050; purified 15hLO-1, xylenol orange hydroperoxide absorbance; Potency, µM (doses to about 57.1 µM), for the others: at the top dose activity change, negative = inhibition, usual class: inhibitors; hit rate 1.4% among 74,000; AID 887; note: nearly all actives have a fitted effect of over 55% in size
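40 nM 15hLO-1 + cpd, 15 min RT; start w/ 50 uM AA (final), 6 min RT; stop/detect w/ 200 uM XO + 300 uM Fe(II) in 50 mM H2SO4, 30 min; A573/A405. Buffer 25 mM Hepes pH 7.5, 0.01% Triton X-100. No-enzyme wells as negative control.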
* hit, by the source's call; i = inactive; ? = inconclusive; · = not tested or not shown; [ ] = dose if it differs, or a comment. Unless noted, calls come from the whole dose curve; as a rule, active = well fitted curve in the direction sought with a large enough effect; inconclusive = small, poorly fitted or top-dose-only effect, or another doubt; inactive = no such curve, though single readings can be large; an effect the other way counts as inactive or inconclusive. Unless noted, % is set by controls: 0 for no effect and ±100 for the full control effect; potency is the fitted concentration of half-maximal effect.

SMILES	Bst PK mod	ERK AVP block	Hsp90 Hop PPI	FLuc inh	Tau filament bind	15-hLO inh
COc1ccc(NC(=O)C2CCCNC2)cc1OCC(C)C (stereo not given)	·	-0.6%	-5.8%	0.7%	25.1µM*	?
O=C(/C=C/Nc1ccc(F)cc1)c1ccco1	3.73*	-11.4%	-5.7%	3.16µM*	-6.2%	-4.6%
CCCCCCNC(=O)C(C#N)c1nc2ccccc2nc1N1CCOCC1 (stereo not given)	>57	-26.6%	-4.6%	0.6%	3.98µM*	-1.5%
CCOc1ccccc1C(=O)Nc1cc(Cl)ccc1O	>57	10µM*	2.9%	1.3%	112.4%	10µM*
Cc1ccc(C(=O)/C=C/Nc2cccc(O)c2)cc1	1.26*	·	·	2.51µM*	·	·
COc1ccc(NC(=O)C2CSC3c4ccccc4C(=O)N23)cc1 (stereo not given)	10.8*	·	·	-0.3%[25.5 µM]	·	·
CN(C)c1ccc(CNC(=O)C2(C)C=CCN2C(=O)c2ccccc2)cc1 (stereo not given)	·	13.4%	-1.8%	·	-15.0%	?
COc1ccc2[nH]cc(CCNc3ncnc4ccc(-c5ccccc5OC)cc34)c2c1	·	-29.6%	?	1.2%[2.29 µM]	225.4%	5.1%
COc1ccc(-c2noc(-c3ccco3)n2)cc1OC	i	?	-1.2%	12.6µM*	3.4%	-3.6%
C[Si](C)(C)Cl	·	19.2%	-2.1%	·	12.5%	-10.2%
Oc1ccc([C@@H]2CNCCc3c2cc(O)c(O)c3Cl)cc1	·	-8.0%	?	3.6%	?	-20.8%[25.6 µM]
COc1ccc(-c2cc(=O)c3c(OC(C)=O)cc(OC(C)=O)cc3o2)cc1	·	13.0%	·	·	·	5.6%
O=C(Nc1ccccc1)N1CCC2(CC1)CCN(S(=O)(=O)c1ccccc1)CC2	·	1.1%	-3.3%	-1.6%[11.4 µM]	-3.2%	3.2%
COc1ccc(NC(=O)c2[nH]c(C)c(C(C)=O)c2C)cc1Cl	>57	?	-5.8%	-12.5%	42.8%	31.6µM*
COc1ccc(-c2noc(-c3ccccc3Cl)n2)cc1OC	i	-17.1%	9.4%	15.8µM*	136.9%	-2.3%
c1ccc2[nH]c(CN3CCN(c4ncnc5c4oc4ccccc45)CC3)nc2c1	·	12.6µM*	-3.1%	-1.9%	25.4%	-11.2%
CS(=O)(=O)N1CCN(C(=O)c2ccc(-c3ccccc3)cc2)CC1	·	-12.1%	-2.6%	1.6%	14.7%	3.7%
CCC(=O)Nc1ccc(Nc2ccccc2)cc1	>57	-10.6%	-5.5%	-8.7%	?	-2.4%
CO[C@H]1/C=C/O[C@@]2(C)Oc3c(C)c(O)c4c(O)c(c5c(c4c3C2=O)NC2(CCN(CC(C)C)CC2)N=5)=NC(=O)/C(C)=C\C=C\[C@H](C)[C@H](O)[C@@H](C)[C@@H](O)[C@@H](C)[C@H](OC(C)=O)[C@@H]1C	·	-33.9%	-12.8%	·	0.398µM*	?
Cc1ccc(-c2ccc(SCC(=O)Nc3nonc3C)nn2)cc1	·	-13.9%	-4.2%	7.94µM*	-1.6%	-8.2%
CC[C@@](N)(C(=O)O)c1ccc(C(=O)O)cc1	·	23.1%	-1.6%	-0.1%	?	-23.5%[25.6 µM]
CCOc1ccc(NC(=O)CSc2nnc(-c3ccncc3)n2CC2CCCO2)cc1 (stereo not given)	>57	5.7%	-0.2%	-1.8%	3.9%	3.9%
COc1cc(NC(=O)NCCN2CCN(c3ccc(Cl)cc3)CC2)ccc1C	>57	?	-17.8%	1.0%	12.6µM*	?
COc1ccc(C2=Nn3c(nnc3-c3ccc(OC)cc3)SC2)cc1	>57	10µM*	-11.6%	-1.6%	54.3%	-20.4%
C=CCn1c(=O)/c(=C/c2ccc(C)o2)s/c1=C(/C#N)C(=O)c1ccccc1	>57	1.6%	?	-4.5%	46.0%	15.8µM*
SMILES	Bst PK mod	ERK AVP block	Hsp90 Hop PPI	FLuc inh	Tau filament bind	15-hLO inh
COc1ccc2[nH]c(=O)c(CN(CC3CCCO3)C(=O)Nc3ccc(F)cc3)cc2c1 (stereo not given)	i	12.6µM*	0.1%	1.5%	4.5%	-11.4%
CCN1C(=O)c2cccc3c(S(=O)(=O)Nc4ccccc4OC)ccc1c23	>57	-2.0%	1.6%	-3.5%	20µM*	-19.3%
CCN(CC)c1ccc(NC(=O)Nc2ccc(C(C)=O)cc2)cc1	>57	-24.6%	-12.3%	0.4%	?	-18.7%
COCCn1c(C)cc(C(=O)COC(=O)c2c(C)nn(Cc3ccccc3)c2C)c1C	>57	?	-14.7%	-2.9%	10.8%	?
Cc1ccc(-c2cc(-c3ccccc3Cl)[nH]n2)c(O)c1	·	-26.7%	2.7%	10µM*	0.2%	·
CCCn1c(-c2ccc(F)cc2)nc2c(N3CCN(CCC(=O)OCC)CC3)nc(C)nc21	·	-10.6%	0.6%	·	-5.2%	-2.1%
COc1cc2c(cc1NCc1ccccn1)oc1ccccc12	i	-17.8%	?	-7.3%	31.6µM*	?
Cc1ccc(S(=O)(=O)N[C@H]2COC(=O)[C@@H](Cc3ccccc3)NC(=O)[C@@H](C)COC(=O)C/C=C\[C@@H]2C)cc1	·	16.5%[11.5 µM]	·	1.4%[11.4 µM]	·	2.1%[11.4 µM]
COc1cc(C(=O)Nc2cccc(-c3nc4ccccc4o3)c2C)cc(OC)c1OC	·	-14.8%	-4.8%	-1.5%	181.8%	5.8%
C/C=C(\C)C(=O)OC1[C@@H]2C=C3C4CC(=O)OC(c5ccoc5)[C@]4(C)CCC3[C@@](C)(C2=O)C(C(O)C(=O)OC)C1(C)C (stereo not given in full)	·	2.8%	·	·	·	4.4%
CCCCc1ccc(-c2ccc(C)cc2O)nc1	9.8*	42.3%	?	10µM*	-3.8%	3.0%
Cn1cc(C(=O)c2ccc(F)cc2)cc1-c1nc2ccccc2n1C	>57	25.1µM*	-8.2%	2.4%	12.4%	-5.0%
COc1ccc(C(=O)CN2C(=O)c3ccccc3C2=O)c(OC)c1C	>57	-19.3%	7.1%	-1.3%	-16.2%	-6.4%

Compound activity as filed in PubChem BioAssay.
